Results: the supplement of paper PMC6607015
Counter-ions that a name gives are not always drawn.

How the values were obtained:
Settings in all cases: compound concentration in added solution (µM; 5 µl added to 20 µl cells): 10; 18 h
[1] = system: A431; assay: LBPA endosome anti-LBPA integrated intensity (sum per cell), Z-score; higher = more LBPA staining
Summary of the method: (§1)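 After 18 h on 5 µl of 10 µM compound solution in duplicate 384-well imaging plates, HeLa MZ or A431 cells, seeded at 3,500 per well in 20 µl, were fixed with 4% PFA. They were then labelled with 6C4 anti-LBPA antibody, filipin, propidium iodide and CellTracker green, and four 20× fields were recorded per well. Integrated LBPA or filipin intensity per cell, whole-cell or within LBPA endosomes, came from MetaXpress segmentation and was normalised to Z-scores in AcuityXpress.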

[2] = system: HeLa MZ; assay: as above
Summary of the method: as §1

[3] = system: A431; assay: whole-cell filipin (free cholesterol) integrated intensity, Z-score; higher = more cholesterol staining
Summary of the method: as §1

[4] = system: HeLa MZ; assay: as above
Summary of the method: as §1

[5] = system: A431; assay: filipin (cholesterol) integrated intensity within LBPA endosomes, Z-score; higher = more cholesterol in LBPA endosomes
Summary of the method: as §1

[6] = system: HeLa MZ; assay: as above
Summary of the method: as §1

SMILES	LBPA endosome anti-LBPA integrated intensity (z-score) [1]	LBPA endosome anti-LBPA integrated intensity (z-score) [2]	whole-cell filipin (z-score) [3]	whole-cell filipin (z-score) [4]	filipin (z-score) [5]	filipin (z-score) [6]
O=C(NCCNCC(O)COc1ccc(O)cc1)N1CCOCC1 (stereo not drawn) [Xamoterol hemifumarate]	-0.337	-0.849	-0.403	-0.263	-0.407	-0.533
COc1ccc(OC)c(C(O)CNC(=O)CN)c1 (stereo not drawn) [Midodrine hydrochloride]	-0.477	-0.609	-0.887	-1.05	-0.605	-0.723
CN(C)CCC=C1c2ccccc2COc2ccccc21 [Doxepin hydrochloride]	1.38	1.22	1.29	-0.0249	1.62	1.18
C=CCc1ccccc1OCC(O)CNC(C)C (stereo not drawn) [Alprenolol hydrochloride]	-0.146	-0.138	0.0188	0.141	-0.22	-0.133
O=C1C(CC[S+]([O-])c2ccccc2)C(=O)N(c2ccccc2)N1c1ccccc1 (stereo not drawn) [Sulfinpyrazone]	-0.368	0.025	0.303	-0.59	-0.319	-0.446
CN1CCN(C(c2ccccc2)c2ccccc2)CC1 [Cyclizine hydrochloride]	-0.35	0.424	-0.0386	-0.181	-0.285	0.0272
C[C@@H]1C[C@H]2[C@@H]3CCC4=CC(=O)C=C[C@]4(C)[C@@]3(Cl)[C@@H](O)C[C@]2(C)[C@@]1(OC(=O)c1ccco1)C(=O)CCl [Mometasone furoate]	-0.183	0.598	-0.317	1.11	-0.214	0.7
Cc1cc(C)nc(NS(=O)(=O)c2ccc(N)cc2)n1 [Sulfamethazine sodium salt]	-0.34	0.511	0.128	-0.158	-0.422	-0.588
CN(C)CCC(c1ccc(Br)cc1)c1ccccn1 (stereo not drawn) [Brompheniramine maleate]	-0.686	-0.0361	-0.609	-0.596	-0.344	0.233
C#C[C@]1(O)CC[C@H]2[C@@H]3CCC4=Cc5oncc5C[C@]4(C)[C@H]3CC[C@@]21C [Danazol]	-0.455	-0.444	-0.615	-0.566	-0.449	-0.556
NC[C@H]1O[C@H](O[C@H]2[C@H](O[C@@H]3O[C@H](CO)[C@@H](O)[C@H]3O)[C@@H](O)[C@H](N)C[C@@H]2N)[C@H](N)[C@@H](O)[C@@H]1O [Ribostamycin sulfate salt]	-0.548	1.92	-0.165	2.24	-0.516	-0.59
NC(=O)c1cnccn1 [Pyrazinamide]	-0.586	-0.505	-0.486	-0.665	-0.578	-0.581
Cc1cccc(N(C)C(=S)Oc2ccc3ccccc3c2)c1 [Tolnaftate]	0.133	0.375	-0.581	-0.535	-0.301	-0.655
C=C(CC)C(=O)c1ccc(OCC(=O)O)c(Cl)c1Cl [Ethacrynic acid]	-0.359	-0.213	-0.0585	0.416	-0.423	-0.312
CCn1cc(C(=O)O)c(=O)c2cc(F)c(N3CCN(C)CC3)cc21 [Pefloxacine]	-0.525	-0.713	-0.866	-1.02	-0.571	-0.621
O=C(O)Cc1cc(I)c(Oc2ccc(O)c(I)c2)c(I)c1 [Tiratricol, 3,3',5-triiodothyroacetic acid]	-0.369	0.145	-0.472	-0.883	-0.548	-0.66
CC1(C)S[C@@H]2[C@H](NC(=O)Cc3ccccc3)C(=O)N2[C@H]1C(=O)O [Benzathine benzylpenicillin]	-0.419	0.43	0.0117	0.113	-0.376	-0.279
C=CC1=C(C(=O)O)N2C(=O)[C@@H](NC(=O)/C(=N\OCC(=O)O)c3csc(N)n3)[C@H]2SC1 [Cefixime]	-0.497	-0.00426	-0.828	-0.585	-0.573	-0.64
OCCN(CCO)c1nc(N2CCCCC2)c2nc(N(CCO)CCO)nc(N3CCCCC3)c2n1 [Dipyridamole]	0.808	0.577	-0.543	-0.536	-0.2	-0.39
CCC(NC(C)C)C(O)c1ccc(O)c(O)c1 (stereo not drawn) [Isoetharine mesylate salt]	-0.174	0.0426	0.269	-0.32	-0.45	-0.32
CCCc1ncc(C[n+]2ccccc2C)c(N)n1 [Amprolium hydrochloride]	-0.558	-1.09	-0.581	-0.0131	-0.483	-0.419
CCN(CCCCOC(=O)c1ccc(OC)c(OC)c1)C(C)Cc1ccc(OC)cc1 (stereo not drawn) [Mebeverine hydrochloride]	2.42	2.15	1.9	1.63	2.46	2.74
C#CCN(C)Cc1ccccc1 [Pargyline hydrochloride]	-0.443	-0.371	-0.77	-0.65	-0.469	-0.441
Nc1ccc(S(=O)(=O)Nc2ccccn2)cc1 [Sulfapyridine]	-0.468	-0.131	-0.33	-0.348	-0.499	-0.602

SMILES	LBPA endosome anti-LBPA integrated intensity (z-score) [1]	LBPA endosome anti-LBPA integrated intensity (z-score) [2]	whole-cell filipin (z-score) [3]	whole-cell filipin (z-score) [4]	filipin (z-score) [5]	filipin (z-score) [6]
CCOc1ccc(Cc2nccc3cc(OCC)c(OCC)cc23)cc1OCC [Ethaverine hydrochloride]	0.203	2.53	0.476	0.57	-0.238	0.366
O=C(N[C@H](CO)[C@H](O)c1ccc([N+](=O)[O-])cc1)C(Cl)Cl [Chloramphenicol]	-0.509	-0.731	-0.952	-1.01	-0.558	-0.762
CC(=O)[C@H]1CC[C@H]2[C@@H]3CC=C4C[C@@H](O)CC[C@]4(C)[C@H]3CC[C@]12C [Pregnenolone]	2.84	2.65	1.33	1.33	2.1	1.2
CCc1cccc(CC)c1NC(=O)CN(CC(=O)O)CC(=O)O [Etifenin]	-0.633	-1.24	-0.798	-0.697	-0.521	-0.638
CC(C)(C(=O)c1cccnc1)c1cccnc1 [Metyrapone]	-0.435	-0.575	-0.128	-0.599	-0.359	-0.375
COc1ccc(C(=O)NCc2cccnc2)cc1C(=O)NCc1cccnc1 [Picotamide monohydrate]	-0.303	-0.286	-0.472	-0.0549	-0.457	-0.612
CCC(=O)[C@@]1(C)[C@H](C)C[C@H]2[C@@H]3CCC4=CC(=O)C=C[C@]4(C)[C@H]3[C@@H](O)C[C@@]21C [Rimexolone]	-0.0932	0.328	0.343	-0.0902	-0.235	-0.418
C[C@@H]1[C@H](O)[C@@H](C)/C=C/C=C/C=C/C=C/C=C/C=C/C=C/[C@H](O[C@@H]2O[C@H](C)[C@@H](O)[C@H](N)[C@@H]2O)C[C@@H]2O[C@](O)(C[C@@H](O)C[C@@H](O)[C@H](O)CC[C@@H](O)C[C@@H](O)CC(=O)O[C@H]1C)C[C@H](O)[C@H]2C(=O)O [Amphotericin B]	0.731	-0.696	-0.156	0.222	0.0841	-0.26
COc1ccc(CC(C)NCC(O)c2ccc(O)c(NC=O)c2)cc1 (stereo not drawn) [Formoterol fumarate]	-0.505	-1.42	0.171	-0.609	-0.478	-0.313
Oc1ncnc2[nH]ncc12 [Allopurinol]	-0.351	0.486	-0.157	-0.285	-0.415	-0.506
CNCCCN1c2ccccc2CCc2ccccc21 [Desipramine hydrochloride]	2.09	0.947	1.99	0.636	2.34	2.58
CC(=O)OCC(=O)NCCCOc1cccc(CN2CCCCC2)c1 [Roxatidine Acetate HCl]	-0.585	-0.0177	-0.731	-0.282	-0.524	-0.38
CCCOc1cc(N)ccc1C(=O)OCCN(CC)CC [Propoxycaine hydrochloride]	0.303	1.24	0.398	0.62	-0.0905	0.287
CC1=Nc2ccc(Cl)cc2S(=O)(=O)N1 [Diazoxide]	-0.529	-1.17	-0.801	-0.471	-0.542	-0.481
CCC(C)n1ncn(-c2ccc(N3CCN(c4ccc(OCC5COC(Cn6cncn6)(c6ccc(Cl)cc6Cl)O5)cc4)CC3)cc2)c1=O (stereo not drawn) [Itraconazole]	1.31	0.474	2.3	2.36	2.02	1.87
Oc1c(Cl)cc(Cl)c(Cl)c1Cc1c(O)c(Cl)cc(Cl)c1Cl [Hexachlorophene]	-0.408	-0.818	-0.203	-0.11	-0.443	-0.32
CC(=O)O[C@]1(C(C)=O)CC[C@H]2[C@@H]3C=C(C)C4=CC(=O)CC[C@@H]4[C@H]3CC[C@@]21C [Nomegestrol acetate]	0.292	0.691	1.29	1.28	0.654	0.778
CN(C)CCOC(c1ccccc1)c1ccccc1 [Diphenhydramine hydrochloride]	-0.431	-0.0117	-0.136	-0.63	-0.485	-0.0904
COC(=O)C1=C(C)NC(C)=C(C(=O)OCC(C)C)C1c1ccccc1[N+](=O)[O-] (stereo not drawn) [Nisoldipine]	0.222	1.99	0.622	0.224	-0.263	-0.481
CC(C)[C@H](N)C(=O)OCCOCn1cnc2c(=O)nc(N)[nH]c21 [Valacyclovir hydrochloride]	-0.418	0.0601	-0.723	-0.237	-0.459	-0.357
CC[C@@H](CO)NCCN[C@@H](CC)CO [Ethambutol dihydrochloride]	-0.297	-0.0372	-0.506	-0.399	-0.429	-0.483
COc1ccc2c3c1O[C@H]1C[C@@H](O)C=C[C@@]31CCN(C)C2 [Galanthamine hydrobromide]	-0.594	-0.476	-0.752	-0.607	-0.584	-0.496
CCc1oc2ccccc2c1C(=O)c1cc(Br)c(O)c(Br)c1 [Benzbromarone]	-0.388	-0.283	-0.536	-0.296	-0.47	-0.42
NNc1nncc2ccccc12 [Hydralazine hydrochloride]	-0.438	-1.11	-0.55	-0.572	-0.474	-0.461
